Results on 16 sequences are retold here after the OligoGym collection.
Further: reference of the scale not given here.

The target in one assay is NOL7. Nature of the assay: pooled miR-30 sensor sort-seq; sequence = guide strand. The following applies: shRNA.
Consider TGTACTTTAACTTTCTTGGAGT, for which the sensor-assay potency score (higher = more potent) is -0.613.

As for TTTTGTACTTTAACTTTCTTGG, the sensor-assay potency score (higher = more potent) was -0.17.

In the case of TAACTTCTTTCACCTTTCCTGG, the sensor-assay potency score (higher = more potent) is -0.398.

As to TTGTACTTTAACTTTCTTGGAG, the sensor-assay potency score (higher = more potent) was -0.0182.

On to TCGATGAACAGCTCCTCGCGTC, for which the sensor-assay potency score (higher = more potent) was -0.7.

Sequence TTAACTTCTTTCACCTTTCCTG returned a sensor-assay potency score (higher = more potent) of -0.368.

Another assay has as its target NOLC1. Described as above. Particulars: shRNA.
Consider TTGCCTGTAACTTTCGCTCTGG, for which the sensor-assay potency score (higher = more potent) was 0.151.

TTAGCTTTCTTAGCCACTGGTC returned a sensor-assay potency score (higher = more potent) of -0.169.

As for TTGCTTTTTAGGTACAGTCTTC, the sensor-assay potency score (higher = more potent) was -0.681.

Consider TTAGGTACAGTCTTCTTGGGGG, for which the sensor-assay potency score (higher = more potent) was 0.125.

TTTAGTCTGAGCTTTAACTGTC had a sensor-assay potency score (higher = more potent) of 0.463.

Regarding TAACTTTCGCTCTGGGACCTTG, the sensor-assay potency score (higher = more potent) is -0.857.

On to TTTGGTGAACTTCAAAACCTGA, for which the sensor-assay potency score (higher = more potent) is -0.529.

Take TTGACCTGGACAGAGATTGAGC: the sensor-assay potency score (higher = more potent) was -0.52.

As for TTTAGGTACAGTCTTCTTGGGG, the sensor-assay potency score (higher = more potent) is -0.268.

In turn, TTGCTTTAGAGACTACTGCCTT had a sensor-assay potency score (higher = more potent) of -0.589.
